Compounds with a hit are over-represented: about 0.8% of the library has one in this group of screens.
TRHR agonist: TRH receptor (human) agonism; activation, % at 2 µM; P34981; 360,000 compounds, 0.18% hits; TRHR cells, calcium flux fluo-8, FDSS agonist mode; AID 493084; in the data active = activation above about 30%; note: 0% is about no effect
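Steps: seed TRHR cells overnight; add fluo-8 no-wash Ca dye, RT 30 min–1.5 h; record 10 s baseline; pin-transfer compounds; monitor fluorescence 1 cycle/s for the agonist window. Calcium increases flag candidate agonists.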
TRPML1 agonist: activates the human TRPML1 channel; 410,000 compounds, 0.12% hits; TRPML1-expressing cells, Ca2+ dye fluorescence, FDSS; Q9GZU1; activation, % (test concentration not listed); in the data active = activation above about 50%; inconclusive = mostly about 30% to 49%; note: 0% is about no effect
Target sequence (Q9GZU1 whole entry, looked up): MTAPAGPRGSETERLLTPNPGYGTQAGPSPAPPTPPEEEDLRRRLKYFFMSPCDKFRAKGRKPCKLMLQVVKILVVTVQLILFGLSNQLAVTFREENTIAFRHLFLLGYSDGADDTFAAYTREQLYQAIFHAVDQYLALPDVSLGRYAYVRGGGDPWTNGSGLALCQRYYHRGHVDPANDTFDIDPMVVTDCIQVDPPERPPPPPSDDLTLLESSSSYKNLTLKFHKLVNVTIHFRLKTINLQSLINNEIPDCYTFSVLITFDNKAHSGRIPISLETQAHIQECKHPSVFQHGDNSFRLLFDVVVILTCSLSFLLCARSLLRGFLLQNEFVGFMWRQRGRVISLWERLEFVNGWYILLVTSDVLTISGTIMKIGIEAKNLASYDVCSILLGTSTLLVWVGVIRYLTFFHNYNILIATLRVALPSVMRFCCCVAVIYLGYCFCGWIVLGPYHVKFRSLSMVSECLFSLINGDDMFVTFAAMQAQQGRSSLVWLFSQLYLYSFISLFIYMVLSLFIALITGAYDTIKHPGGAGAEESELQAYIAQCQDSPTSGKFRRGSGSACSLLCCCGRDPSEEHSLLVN
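Tetracycline-induced TRPML1-DL cells are seeded and incubated overnight before loading with a no-wash Ca2+ dye and quencher. Agonist activity is taken from the 110 s fluorescence read following compound pin-transfer on an FDSS, before EC80 54-4 challenge.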
TRHR enhancer: allosterically enhances the human TRH receptor; TRHR cells, fluo-8 calcium fluorescence, EC20 TRH enhancement; 360,000 compounds, 0.66% hits; P34981; enhancement, % at 2 µM; in the data active = enhancement above about 30%; note: 0% is about no effect
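Enhancer read-out: after compound pinning and an initial kinetic agonist-mode read, an EC20 of TRH (10 nM final) was injected and fluo-8 calcium signal (Ex 480/Em 530) followed at 1 s/cycle for 100 cycles in TRHR-expressing cells.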
TRPML1 inh: blocks the human TRPML1 channel. AID 624415. Q9GZU1. activity change, negative = inhibition, % (no concentration beside the values). 390,000 compounds, 0.02% hits. TRPML1-inducible cells, Ca2+ dye fluorescence, FDSS; stronger effect = lower value; inhibition of EC80 agonist-evoked calcium signal; in the data active = activity change below about -50%; inconclusive = between about -30% and that limit;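 note: stimulus is agonist 54-4 at its EC80 concentration; % is set by controls: 0 for no effect and ±100 for the full control effect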
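Tet-induced TRPML1-DL cells loaded with Ca8 no-wash calcium dye were read kinetically on FDSS. Compound addition was followed by EC80 agonist 54-4 (4 uM final); inhibition was read over 110 s.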
Glioma ERSR ind: ER stress response induction in glioma | U87-MG GRP78 promoter luciferase reporter, 16 h | AID 602332 | Potency, µM, for inactives: top-dose activation, most hits filed as activators | 420,000 compounds, 0.02% hits; active = well fitted activation curve with a large enough effect; inconclusive = small, poorly fitted or top-dose-only effect; inactive = no such curve, though single readings can be large or run the other way; note: potency is the fitted concentration of half-maximal effect; series mostly up to about 76 µM; % of control where 0% means no effect; nearly all actives have a fitted effect of over 35% in size
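Stably transfected U87-MG glioma cells carrying a GRP78-based luciferase sensor; 16 h compound incubation. Luminescence end-point read 10 min after Bright-Glo addition at room temperature.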
An asterisk follows results filed as active; u = inconclusive; x = not tested or not shown; ! = not confirmed by another sample.

SMILES | TRHR agonist | TRPML1 agonist | TRHR enhancer | TRPML1 inh | Glioma ERSR ind
CC(C)Sc1nc2c(c(=O)[nH]c(=O)n2C)n1Cc1ccccc1 | -1 | 0 | 4 | 3 | -1%
CCOC(=O)Cn1c(=O)n(C2CCCC2)c(=O)c2ccccc21 | -1 | 1 | 41* | -4 | 2%
Oc1ccc2nnc3c(Br)cnn3c2c1 | 52* | 87* | -6 | 0 | -1%
CC(=O)OC1COC(N2CCc3ccccc32)C(OC(C)=O)C1OC(C)=O (configuration not stated) | 0 | 0 | 36* | -14 | -4%
COc1ccc(C)cc1S(=O)(=O)Nc1cccc(-c2cn3cccnc3n2)c1 | 0 | 1 | 31* | -7 | 2%
CCCCOc1ccccc1C1C(C(N)=O)=C(C)Nc2nnnn21 (configuration not stated) | 1 | 0 | 6 | 19 | -1%
Clc1nc(-c2ccccn2)nc2scc(-c3ccccc3)c12 | 0 | 0 | 40* | 0 | -7%
CN(C(=O)c1cnn(-c2ncc3c(n2)-c2ccccc2CCC3)c1C1CC1)C1CCOC1 (configuration not stated) | x | x | x | x | 4%
COc1ccc(NC(=O)CN(C)S(=O)(=O)c2ccc3c(c2)c(=O)n(C)c(=O)n3C)cc1 | 0 | 0 | -4 | -87*! | -1%
Cc1ccc(NC(=O)Cn2cc(C(=O)C3CC3)c3ccccc32)c(C)c1 | 1 | 0 | 36*! | 3 | -9%
COc1ccc(CCNC(=O)CN(C2CCCCC2)S(C)(=O)=O)cc1OC | -1 | 1 | -7 | -1 | -5%
CSc1nc(C(=O)N2CCc3c(cnc(C)c3CNC(=O)c3ccc4c(c3)OCO4)C2)cs1 | x | x | x | x | -6%
Cc1ccc(S(=O)(=O)N2CCc3ccccc3C2CN2C(=O)c3ccccc3C2=O)cc1 (configuration not stated) | 0 | 87* | 14 | -19 | -4%
COc1ccc(C(=O)c2sc(Nc3ccccc3)nc2N)cc1OC | 0 | 2 | 33* | 16 | -6%
O=C(NCC1Cc2cccc(-c3cnccn3)c2O1)C1COc2ccccc2O1 (configuration not stated) | x | x | x | x | 1%
CCCOc1ccccc1N1C(=O)CC(N(O)c2ccccc2)C1=O (configuration not stated) | 0 | 0 | 38* | -18 | 0%
CC(C)c1ccc(CN2CCC3(CCC(CNC(=O)c4ccn(C)n4)O3)CC2)cc1 (configuration not stated) | x | x | x | x | -4%
CCC1CN(CCC(=O)N2CCCN(C(=O)c3ccco3)CC2)Cc2cc(OC)ccc2O1 (configuration not stated) | x | x | x | x | -2%
CCOC(=O)c1cc(-c2ccccc2)n(CC(=O)O)c1C | -1 | -1 | 5 | -5 | -2%
CCC(CC)C(=O)N1CCN(Cc2nc3ccccc3c(=O)[nH]2)CC1 | -1 | 1 | 32* | 1 | -4%
N#CCC(=O)Nc1ccc(C(=O)NCC(c2ccco2)N2CCCCC2)cc1 (configuration not stated) | 1 | 4 | 38* | 20 | -2%
CC(=C/c1ccccc1)/C=N/n1c(C)n[nH]c1=S | 0 | x | 32* | x | 3%
CCOc1ccc(Br)cc1CNCCSc1nnnn1-c1ccccc1 | 7 | 12 | -14 | 38 | 32µM*
CCCn1c(=N)n(CC(=O)C(C)(C)C)c2ccccc21 | -1 | 0 | 31* | -4 | -9%
Cc1ccc(C(=O)NCc2nnnn2-c2ccc(C)c(C)c2)cc1 | -1 | 1 | 4 | 12 | -3%
SMILES | TRHR agonist | TRPML1 agonist | TRHR enhancer | TRPML1 inh | Glioma ERSR ind
CCOc1cc(C(Nc2cc(C)ccn2)c2ccc3cccnc3c2O)ccc1OC (configuration not stated) | -1 | 2 | 41* | 7 | -6%
Cc1ccc(NC(=O)C(=O)NCC2OCCc3ccccc32)cc1 (configuration not stated) | 0 | 0 | 33* | -12 | 0%
COc1c(CC=C(C)C)cc(C2CC(=O)c3c(O)cc(O)cc3O2)cc1CC=C(C)C (configuration not stated) | 0 | x | 33* | x | -9%
CC(Sc1nccn1C)C(=O)Nc1ccc(C(N)=O)cc1 (configuration not stated) | 0 | 0 | 31* | 13 | -5%
CCn1c(C(=O)N2CCC(C(=O)N3CCN(c4ccc(OC)cc4)CC3)CC2)cc2sccc21 | 0 | 0 | -1 | -9 | -3%
COCc1c(C(=O)N2CCCCCC2)cnn1-c1nccc(-c2cccs2)n1 | x | x | x | x | -3%
COCc1ccc(CN2CCOc3c(cc(-c4ccc(SC)cc4)cc3OC)C2)o1 | x | x | x | x | -5%
Cc1cc2c(c(-c3ccc4nc(C)ccc4c3)c1)OC(CNC(=O)Cc1ccn(C)c1)C2 (configuration not stated) | x | x | x | x | -3%
COc1ccc(Cl)cc1NC(=S)N1CCN(c2ccccn2)CC1 | 0 | 1 | 32* | 5 | -3%
COc1ccc(C(=O)/C=C2\Sc3ccccc3N2C)cc1 | -1 | 0 | 0 | -26 | -1%
COc1cccc(C2(CC(=O)N3CCN(c4nonc4C)CC3)CC(=O)N(C3CCCC3)C2=O)c1 (configuration not stated) | x | x | x | x | 0%
COc1ccc(OC)c(C2CC(=O)N(c3cccc(C)c3)C3=C2C(=O)OC3)c1 (configuration not stated) | 1 | 0 | 36* | 12 | 0%
Cn1c(SCC(=O)Nc2ccc(F)cc2)nnc1C1CC1 | 1 | 0 | -4 | 8 | 0%
COc1cc(CN2CCCC(n3cc(C(=O)N4CCCCC4)nn3)C2)cc2c1OCO2 (configuration not stated) | x | x | x | x | -4%
O=C(NCCc1ccc(Cl)cc1)c1cc(-c2ccncc2)nc2ccccc12 | 0 | x | -4 | x | -8%
COc1ccc(-[n+]2c(C)cc(/C=C3\Sc4ccccc4N3C)cc2C)cc1 | 73* | 69* | 66* | 2 | -3%
Cc1cc(C)n(-c2ccc(C(=O)N3CCc4c(cnc(C)c4CNC(=O)c4ccccc4F)C3)cc2)n1 | x | x | x | x | -5%
NC(=O)c1nsc(C(=O)N(c2ccccc2F)C(C(=O)NCc2ccc(F)cc2)c2ccc(O)cc2)c1N (configuration not stated) | 1 | 2 | 30* | 6 | -6%
CCCC[n+]1c(/C=C/c2ccc(N(C)C)cc2)sc2ccccc21 | x | 4 | x | x | -7%
CCN1CCc2c(sc(NC(=O)CSc3ccccc3)c2-c2nc3ccccc3s2)C1 | 147* | 70* | -20 | -14 | 0%
CS(=O)(=O)c1oc(-c2ccc(F)cc2)nc1S(=O)(=O)c1ccc(Cl)cc1 | 1 | 1 | 49* | 6 | -11%
O=c1ccc2ccc(O)c(O)c2o1 | x | x | x | x | 41µM*
Clc1ccc(CNc2ncccn2)cc1 | -1 | -1 | -3 | 2 | -9%
CC(C)N1CCc2c(sc(NC(=O)Cc3ccccc3)c2C(N)=O)C1 | 1 | -1 | 2 | -1 | -4%
Cc1cc(C(=O)NCc2nnc3n2CCN(Cc2ccc4c(c2)Cc2ccccc2-4)CC3)c(C)o1 | x | x | x | x | -4%

Screens (PubChem BioAssay)
